Assay results taken from PubChem BioAssay AID504832 (National Center for Advancing Translational Sciences (NCATS), 2011).
In all, about 310,000 compounds went through this assay and about 18,000 (5.8%) were called active. Entries that show only a call come without a potency. About 22% were inconclusive and are not listed. The sample as a whole holds a higher share of actives than the screen did. Unmarked numbers belong to inactive results. Calls follow the shape of the dose curve; as a rule, active = well fitted inhibition curve with a large enough effect; inconclusive = small, poorly fitted or top-dose-only effect, or another doubt; inactive = no such curve, though single readings can be large or run the other way.

assay: Primary qHTS for delayed death inhibitors of the malarial parasite plastid, 48 hour incubation; details: P. falciparum luciferase growth in erythrocytes; series mostly up to 28.7 µM
From the text: The goal of this screen is to discover new antimalarial compounds that act by inhibiting the development of the apicoplast in the malarial parasite Plasmodium falciparum. The biochemical processes that make this organelle essential for erythrocytic stage parasites are not well understood. However, antibiotics such as azithromycin and tetracycline, which target the apicoplast translational machinery, have a potent antimalarial effect.
We have developed a cell-based assay that measures parasite growth based on the expression of an integrated copy of a firefly luciferase reporter. To detect small molecules that cause this "delayed death" phenotype, erythrocytes infected with the luciferase-expressing parasites were incubated with compounds for either one or two generations, corresponding to 48 and 96 hours, respectively. Compounds that inhibit parasite growth in the second generation, but not the first, should be enriched in antimalarials that target the apicoplast. Growth inhibition is detected by a decrease in luciferase activity.
Assay Provider: David Fidock and Eric Ekland, Columbia University
Keywords: NIH Roadmap, MLPCN, MLI, MLSMR, qHTS, NCGC, qHTS, malaria, luciferase, viability
Four microliters of culture medium (RPMI 1640 with 0.5% w/v Albumax (GIBCO), 24 mM sodium bicarbonate and 10 ug/mL gentamycin) were dispensed by a Multi-drop Combi into white solid 1536-well plates (Grenier) and 23 nL compound was added by a pin tool. Four microliters of infected erythrocytes (2% hematocrit, 0.1% parasitemia final concentration) in culture medium were dispensed and the plates incubated for 48 hours at 37 C in 5% CO2. Two microliters of luciferase detection reagent was added and luminescence was detected by a ViewLux (PerkinElmer) reader.
Potency is read from the fitted curve at half-maximal effect.

SMILES	Potency	activity change, negative = inhibition
CN(C(=O)Cn1nnc(-c2ccc(F)cc2)n1)C1CCS(=O)(=O)C1 (stereo unspecified)	inactive	
O=C(Cc1ccsc1)N1CCN(S(=O)(=O)c2cc(C(F)(F)F)cc(C(F)(F)F)c2)CC1	inactive	
CC1CCC(NC(=O)CNC(=O)c2ccc3ccccc3c2)CC1 (stereo unspecified)	inactive	
O=C(NC1C2CC3CC(C2)CC1C3)c1ccc(N2CCNCC2)c([N+](=O)[O-])c1 (stereo unspecified)	inactive	
O=S(=O)(c1ccc(F)cc1)N1CCN(C(=S)NC2CCCC2)CC1	7.38 µM (active)	
CC1CN(C(=O)COC(=O)c2cccc(NS(=O)(=O)c3ccccc3)c2)CC(C)O1 (stereo unspecified)	inactive	
Cc1cccc(C(=O)OC(C)CN2CCCC2)c1 (stereo unspecified)	inactive	
C/C(=N\NC(=O)c1cc(-c2ccc(O)cc2)nc2ccccc12)c1cccnc1	inactive	
COc1ccc(S(=O)(=O)Nc2ccccc2C(=O)N2CCCC2)cc1C	inactive	
Cc1ccc(C)c(NC(=S)NCC(c2cccnc2)N2CCOCC2)c1 (stereo unspecified)	inactive	
CC1CCCN(CCCNC(=O)CN2C(=O)COc3ccc(S(=O)(=O)N4CCOCC4)cc32)C1 (stereo unspecified)	inactive	
O=C(NCCc1ccc(C(F)(F)F)cc1)c1ccc2c(c1)OCO2	inactive	
CNC(=O)N1c2ccccc2C=Cc2ccccc21	inactive	
COc1ccc(C(=O)O/N=C(\N)Cc2ccc(Cl)cc2Cl)cc1OC	13.1 µM (active)	
COc1ccc([N+](=O)[O-])cc1NCC(=O)c1ccc(C)cc1	inactive	
COC(=O)c1ccc(CNC(=O)C2CCC(=O)N(Cc3cccc(F)c3)C2)cc1 (stereo unspecified)	inactive	
O=C(c1cc2ccccc2o1)N1CCN(S(=O)(=O)c2ccc(Cl)s2)CC1	11.7 µM (active)	
CCc1nc2ccc(C(=O)N3CCN(c4cccc(Cl)c4)CC3)cc2nc1CC	inactive	
CCOC(=O)c1cccc(NC(=O)C2CCN(c3ncnc4c3nc3n4CCCCC3)CC2)c1	inactive	
CCO[C@H]1OC(C(=O)N2CCOCC2)=C[C@@H](c2ccc3c(c2)OCO3)[C@@H]1CCCO	inactive	
O=C1NC[C@@H](Cc2ccc(O)cc2)N(CCc2cccc(F)c2)C1=O	inactive	
COC(=O)C1=C(C)N(C)C(=S)NC1c1ccccc1 (stereo unspecified)	inactive	

SMILES	Potency	activity change, negative = inhibition
C#CCOCCOCCOCCNc1nc(N2CCN(C(=O)[C@H](CCCCN)n3cc(CCC(=O)O)nn3)CC2)nc(N2CCN(C(=O)[C@H](CCCCN)n3cc(CC(C)O)nn3)CC2)n1 (stereo partly specified)	inactive	
Cc1ccc(NC(=O)Cc2nnc(SCC(=O)Nc3nncs3)n2C)cc1	inactive	
CCOc1ccc(NC(=O)CC(Cc2ccc(Cl)cc2)C(=O)O)cc1 (stereo unspecified)	inactive	
CCOC(=O)Cn1c(O)c(N=NC(=O)CNC(=O)Cc2ccccc2)c2ccccc21	inactive	
Cn1nc(C(C)(C)C)c([N+](=O)[O-])c1C(N)=O	inactive	
COc1ccccc1Oc1ccc(N2CC(C(=O)OCC(=O)c3ccc(F)cc3)CC2=O)cc1 (stereo unspecified)	inactive	
O=C(Nc1ccc(N2CCCCC2)cc1)c1cc(S(=O)(=O)N2CCOCC2)ccc1F	inactive	
CCN1CCN(c2ccc([N+](=O)[O-])cc2C(=O)c2ccc(Cl)cc2)CC1	inactive	
CCC1(c2ccccc2)C(=O)NC(=O)N(C)C1=O (stereo unspecified)	16.9 µM (active)	
COC(=O)C1=C(c2ccc(-c3ccccc3)c(F)c2)C[C@@H]2CC[C@H]1N2C(=O)NCc1ccc(F)cc1	13.1 µM (active)	
CCOCCn1c(C(C)C)nc2ccccc21	inactive	
COC(=O)c1ccc(CSc2ccccc2C)o1	inactive	
O=C(N/N=C/c1ccccn1)c1ccc(S(=O)(=O)N2CCCCCC2)cc1	inactive	
CCC1CCC2(CC1)NC(=O)N(CC(=O)Nc1ccc(OC)cc1)C2=O (stereo unspecified)	inactive	
COc1ccc(NC(=O)C(=O)NCC(c2ccco2)N2CCc3ccccc3C2)cc1 (stereo unspecified)	13.1 µM (active)	
CN(CCc1ccccn1)C(=O)c1ccc(OC2CCN(CCc3ccccc3)CC2)cc1	inactive	
O=C(Nc1cccc(Cl)c1)C1CCCN(c2cnccn2)C1 (stereo unspecified)	inactive	
COc1cccc(NC(=O)C2c3cc(OC)c(OC)cc3C(=O)N(C)C2c2cccnc2)c1 (stereo unspecified)	8.28 µM (active)	
Cc1ccc(CNC(=O)c2c(-c3ccccc3)noc2C)cc1		2.95% [at 0.00184 µM]
COc1cc(CN2CCC(C(N)=O)CC2)ccc1OCc1ccccc1	inactive	
CC1CN(C(=O)CCC(=O)NCc2cccnc2)c2ccccc2O1 (stereo unspecified)	inactive	
CN(C)P(=S)(Nc1ccccc1)C(Cl)(Cl)Cl (stereo unspecified)	11.7 µM (active)	

SMILES	Potency	activity change, negative = inhibition
O=C(c1ccncc1)N1CCN(S(=O)(=O)c2cccc([N+](=O)[O-])c2)CC1	inactive	
COC(=O)C1=C(c2ccccc2OCc2ccccc2)C[C@@H]2CC[C@H]1N2C(=O)NCc1ccc(OC)cc1	13.1 µM (active)	
CS(=O)(=O)Nc1cccc(C2=NN(C(=O)c3cccc(F)c3)C(c3cccs3)C2)c1 (stereo unspecified)	11.7 µM (active)	
CC(CCc1ccc(O)cc1)NCc1ccc(Cl)cc1Cl (stereo unspecified)	inactive	
CCOC(=O)C1(Cc2ccc(O)cc2)NC(c2ccccc2F)C2C(=O)N(C)C(=O)C21 (stereo unspecified)	inactive	
COC(=O)C1=C(c2cccc(OCc3ccccc3)c2)C[C@@H]2CC[C@H]1N2C(=O)NNCc1ccccc1	8.28 µM (active)	
O=S(=O)(NCCc1ccc(Cl)cc1)c1cccs1	inactive	
CCOc1ccc(S(=O)(=O)Nc2cccc(C(=O)NCC3(N4CCCCC4)CCCCC3)c2)cc1	14.7 µM (active)	
O=C(CNC(=O)c1ccc2ccccc2c1)Nc1ncccc1O	inactive	
Cc1cc(NC(=O)CCC(=O)N(c2ccccc2)C(C(=O)NC2CCCC2)c2ccncc2)no1 (stereo unspecified)	inactive	
CCOc1ccc(NS(=O)(=O)c2ccc(C(=O)NCC(c3ccccc3OC)N3CCCC3)cc2)cc1 (stereo unspecified)	10.4 µM (active)	
COc1cc(OC)c(C(=S)N2CCCC2)cc1OC	inactive	
O=C(Nc1cccc(NC(=O)c2ccc(Br)cc2)c1)c1ccccc1	inactive	
COc1ccc(N(CC(=O)Nc2ccc(F)c(F)c2)S(=O)(=O)c2c(C)[nH]c(=O)[nH]c2=O)cc1	inactive	
Cc1ccccc1N1CCN(C2CCCN(C(=O)c3ocnc3C)C2)CC1 (stereo unspecified)	inactive	
COCCN1C(=O)N[C@@H](c2ccccc2)C(C(=O)OC)=C1C	inactive	
O=C(Nc1ccc(S(=O)(=O)N2CCCCC2)cc1)c1cnccn1	inactive	
C[C@H](NC(=O)c1nc[nH]c1C(=O)NCC(=O)OC(C)(C)C)C(=O)OCc1ccccc1	inactive	
CCOc1cc2c(cc1OCC)C(C(=O)O)C(c1ccc(OC)c(O)c1)N(C)C2=O (stereo unspecified)	inactive	
O=C(CN1CCN(S(=O)(=O)c2ccc(F)cc2)CC1)NC1CC1	inactive	
O=C(NCc1cccc(Cl)c1)C1CCC(=O)N(C2CC2)C1 (stereo unspecified)	inactive	
C=CCNC(=S)N/N=C/c1ccc(C)s1	4.65 µM (active)	
